From PubChem BioAssay (NCATS)
Results filed as inconclusive are left out. Unmarked numbers belong to inactive results. Activity calls are given as the source filed them. The call rests on the fitted dose curve; in most records, active means well fitted inhibition curve with a large enough effect; inconclusive means small, poorly fitted or top-dose-only effect; inactive means flat fitted curve, though single readings scatter.

tested on: Zika virus NS2B-NS3 protease; assay: Primary screen GU AMC qHTS for Zika virus inhibitors (AID 1347154); conditions: Zika NS2B-NS3 unlinked protease, AMC fluorogenic substrate; series mostly up to 54.1 µM; activity change, negative = inhibition: at the top concentration; further: nearly all actives have a fitted effect of over 70% in size;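 on activity change, negative = inhibition: 0% = no-inhibitor control and -100% = no-enzyme control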
Description: Avindra Nath, Ph.D., National Institute of Neurological Disorders and Stroke (NINDS), Bethesda, MD
Radhakrishnan Padmanabhan, Ph.D., Georgetown University (GU), Washington D.C.
Zika Virus causes congenital defects, including microcephaly and is associated with Guillain-Barre syndrome, eningoencephalitis and myelitis in infected adult. […] Using a target-based approach, we hope to establish a screening paradigm to uncover novel, cell-active NS2B-NS3 protease (Zika Virus) specific inhibitors from NCATS' collection of small molecules using qHTS.
Early Translation Branch (ETB)
National Center for Advancing Translational Sciences (NCATS), Rockville, MD
National Institute of Health (NIH), Bethesda, Maryland
Padmanabhan lab provided the NS2B hydrophilic domain and NS3 protease domain in a noncovalent complex used for the unlinked assay. Control compound aprotinin is obtained from Thermo Scientific (#78432; Waltham, Massachusetts). NS2B-NS3 AMC substrate (Bz-Nle-Lys-Arg-Arg-AMC; Nle-KRR-AMC) purchased from Bachem (#I-1995; Torrance, CA). Ac-VKTGKR-AMC purchased from Genscript or Bachem, Ac-FAAGKR-AMC purchased from Genscript, Ac-GLVKRR-AMC purchased from Genscript, Ac-LKKR-AMC purchased from Genscript.
GU AMC unlinked NS2B-NS3 protease qHTS protocol
Briefly, 3 microL of Zika virus unlinked NS2B-NS3 protease (25 nM for linked final concentration), in assay buffer (10 mM Tris-HCl pH 8.0 with 0.01% Tween 20) was dispensed into a 1,536-well solid-bottom black plate (Greiner Bio One, Monroe, NC). […] Plates were then read immediately on a ViewLux High-throughput CCD imager (PerkinElmer, Waltham, MA) equipped with standard UV fluorescence optics (340(30) nm excitation, 450(20) nm emission) then incubated (room temperature, protected from light) for 15 minutes (~20% conversion). The change in fluorescence intensity over the 15-minute reaction period was normalized against no-inhibitor and no-enzyme controls and the resulting percent inhibition data were fitted to a 4-parameter Hill equation. Aprotinin was used as the intraplate control.
Potency means the concentration at half of the fitted maximal effect.

| SMILES | activity change, negative = inhibition | Potency |
| --- | --- | --- |
| CCCCN1CCCC[C@H]1C(=O)Nc1c(C)cccc1C | -1.4% | – |
| C[C@H]1O[C@@H](n2cc(F)c(=O)[nH]c2=O)[C@H](O)[C@@H]1O | 3.75% | – |
| C[C@@H]1CC[C@@]2(OC1)O[C@H]1C[C@H]3[C@@H]4CC[C@H]5C[C@@H](O)CC[C@]5(C)[C@H]4CC(=O)[C@]3(C)[C@H]1[C@@H]2C | -4.75% [at 4.99 µM] | – |
| NCCNCCNCCN | -1.9% | – |
| Nc1ccc(S(=O)(=O)Nc2ccc(Cl)nn2)cc1 | -1.01% | – |
| CN1[C@@H]2CC(OC(=O)[C@H](CO)c3ccccc3)C[C@H]1[C@@H]1O[C@@H]12 (stereo not given in full) | 3.24% | – |
| CN1CCC[C@@H]1Cc1c[nH]c2ccc(CCS(=O)(=O)c3ccccc3)cc12 | 7.39% | – |
| OCC(CO)N[C@H]1C[C@](O)(CO)[C@@H](O)[C@H](O)[C@H]1O | -9.71% | – |
| COc1ccc(S(=O)(=O)Nc2nnc(CC(C)C)s2)cc1 | -1.84% | – |
| O=c1cc[nH]c(=S)[nH]1 | 0.607% | – |
| CC(=O)Oc1ccc(C2(c3ccc(OC(C)=O)cc3)C(=O)Nc3ccccc32)cc1 | 0.223% | – |
| N[C@@H](CSSC[C@H](N)C(=O)O)C(=O)O | 4.84% [at 0.59 µM] | – |
| NC(=O)c1ncn([C@@H]2O[C@H](CO)[C@@H](O)[C@H]2O)n1 | -1.16% | – |
| Nc1cc(=O)[nH]c(N)n1 | – | inactive |
| NC(=O)NC(=O)Cc1ccccc1 | -2.82% | – |
| Oc1cccc(O)c1 | 1.19% | – |
| O=C(O)CN1C(=O)c2cccc3cccc(c23)C1=O | 14.3% [at 104 µM] | – |
| COc1ccc2[nH]c(S(=O)Cc3ncc(C)c(OC)c3C)nc2n1 (stereo not given) | -10.9% | – |
| CCn1cc(C(=O)O)c(=O)c2cnc(N3CCNCC3)nc21 | 1.68% | – |
| CN1CCN(C2Cc3ccccc3Sc3ccc(Cl)cc32)CC1 (stereo not given) | -14.7% | – |

| SMILES | activity change, negative = inhibition | Potency |
| --- | --- | --- |
| O=c1cc[nH]c(=O)[nH]1 | 1.6% | – |
| O=C(Oc1ccccc1C(=O)O)c1ccccc1O | -14.4% | – |
| CCCCCCCCCCCCCCCC(=O)NCCO | – | inactive |
| Cc1cccc(C)c1NC(=O)CN(CC(=O)O)CC(=O)O | -5.79% | – |
| Cc1ncc([N+](=O)[O-])n1CC(O)CCl (stereo not given) | -4.7% | – |
| CCN(CC)CCNC(=O)c1cc(Cl)c(N)cc1OC | 1.03% | – |
| CC1(C)Oc2ccc(C#N)cc2[C@@H](N2CCCC2=O)[C@@H]1O | – | inactive |
| O=Cc1ccccc1C=O | -2.77% | – |
| NC(CSCC(=O)O)C(=O)O (stereo not given) | 1.85% | – |
| OCCN1CCN(CCCN2c3ccccc3Sc3ccc(Cl)cc32)CC1 | -3.3% | – |
| CCN(CC)CCSC(=O)C(c1ccccc1)c1ccccc1 | 2.7% | – |
| NS(=O)(=O)c1cc2c(cc1Cl)NC(CSCc1ccccc1)=NS2(=O)=O | -1.42% | – |
| CC(O)CN(CCN(CC(C)O)CC(C)O)CC(C)O (stereo not given) | -0.716% | – |
| CC(CN1c2ccccc2Sc2ccccc21)N(C)C (stereo not given) | -1.56% | – |
| [Cl][In]([Cl])[Cl] | – | 11.2 µM (active) |
| COc1ccc2cc1Oc1ccc(cc1)C[C@H]1c3c(cc4c(c3Oc3cc5c(cc3OC)CCN(C)[C@@H]5C2)OCO4)CCN1C | -4.66% | – |
| NC(=O)c1ncn([C@@H]2O[C@H](CO)[C@@H](O)[C@H]2O)c1N | -4.39% | – |
| O=C1O[C@H]([C@@H](O)CO)C(O)=C1O | -4.08% | – |
| CC(C(O)c1ccc(O)cc1)N1CCC(Cc2ccccc2)CC1 (stereo not given) | -3.17% | – |
| NC(=O)NNc1ccccc1 | 0.111% | – |
